The source of these data is PubChem BioAssay (EPA / NIEHS).

Read-out in test [1]: Interleukin-1 alpha (IL1a), IL1A (gene 3552)
The test can be described thus: BSK_BF4T_IL1a: BioMAP Diversity Plus: BF4T Assay for Interleukin-1 alpha (IL1a) Biomarker Activity (AID 2284264). The conditions noted are these: primary human bronchial epithelial cells with fibroblasts. Summed up:
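Human bronchial epithelial cells co-cultured with dermal fibroblasts, dosed and read at 24 h. Secreted/surface IL-1α quantified by ELISA; gain-of-signal fitted relative to DMSO baseline. Parallel SRB total-protein staining tracked cytotoxicity.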

Read-out in a further test: Decorin, DCN (gene 1634)
Kind of test: BSK_MyoF_Decorin: BioMAP Diversity Plus: MyoF Assay for Decorin Biomarker Activity (AID 2284265). The conditions noted are these: primary human lung fibroblasts. The method, boiled down: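 ELISA readout of decorin, 24 h post-dosing; primary human lung fibroblast (MyoF) culture; gain-of-signal fit vs DMSO baseline.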

Read-out in test [2]: KRT18 (gene 3875)
The test can be described thus: BSK_BF4T_Keratin818: BioMAP Diversity Plus: BF4T Assay for Keratin 818 Biomarker Activity (AID 2284266). The conditions noted are these: primary human bronchial epithelial cells with fibroblasts. Summed up: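 Co-culture of human bronchial epithelial cells and dermal fibroblasts, chemical exposure 24 h. Keratin 8/18 measured by ELISA; positive-direction fit vs DMSO. SRB total protein run in parallel cultures for cytotoxicity.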

Test [3] can be described thus: BSK_MyoF_SRB: Viability Assessment in the BioMAP Diversity Plus: MyoF Assay (AID 2284267).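 Also: total protein by SRB absorbance in parallel cultures as cytotoxicity measure.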 Conditions: primary human lung fibroblasts. Summed up: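 Human lung fibroblasts dosed with chemical and assessed 24 h later for overt cytotoxicity in parallel cultures. Total protein quantified by sulforhodamine B staining (0.1% SRB after 10% TCA fixation), read at 560 nm, analysed in positive direction versus DMSO baseline.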

Read-out in test [4]: Matrix Metallopeptidase 1 (MMP1), MMP1 (gene 4312)
Kind of test: BSK_MyoF_MMP1: BioMAP Diversity Plus: MyoF Assay for Matrix Metallopeptidase 1 (MMP1) Biomarker Activity (AID 2284268). Conditions: primary human lung fibroblasts. Summed up: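 Cells: human lung fibroblasts. Exposure: 24 h chemical dosing. Detection: ELISA for MMP1. Analysis: upward fitting against DMSO negative control.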

Read-out in test [5]: TIMP metallopeptidase inhibitor 1 (TIMP1), TIMP1 (gene 7076)
The test can be described thus: BSK_MyoF_TIMP1: BioMAP Diversity Plus: MyoF Assay for TIMP metallopeptidase inhibitor 1 (TIMP1) Biomarker Activity (AID 2284269). The conditions noted are these: primary human lung fibroblasts. Summed up:
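Primary human lung fibroblasts, MyoF multiplex system; chemical exposure 24 h; TIMP-1 by ELISA; positive fitting direction vs DMSO control.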

Read-out in test [6]: Matrix Metallopeptidase 1 (MMP1), MMP1 (gene 4312)
The test can be described thus: BSK_BF4T_MMP1: BioMAP Diversity Plus: BF4T Assay for Matrix Metallopeptidase 1 (MMP1) Biomarker Activity (AID 2284270). The conditions noted are these: primary human bronchial epithelial cells with fibroblasts. Summed up:
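Co-culture of human bronchial epithelial cells and dermal fibroblasts; MMP-1 levels measured by ELISA 24 hours after chemical dosing, relative to DMSO. Cytotoxicity checked in parallel cultures by SRB total-protein staining.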

Read-out in test [7]: Matrix Metallopeptidase 3 (MMP3), MMP3 (gene 4314)
The test can be described thus: BSK_BF4T_MMP3: BioMAP Diversity Plus: BF4T Assay for Matrix Metallopeptidase 3 (MMP3) Biomarker Activity (AID 2284271). The conditions noted are these: primary human bronchial epithelial cells with fibroblasts. The method, boiled down: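 Co-culture of human bronchial epithelial cells and dermal fibroblasts dosed 24 h; MMP-3 measured by ELISA, positive-direction fit versus DMSO. Cytotoxicity tracked by SRB total-protein staining (560 nm) in parallel cultures.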

Read-out in test [8]: Plasminogen Activator Inhibitor-1 (PAI1), SERPINE1 (gene 5054)
Kind of test: BSK_BF4T_PAI1: BioMAP Diversity Plus: BF4T Assay for Plasminogen Activator Inhibitor-1 (PAI1) Biomarker Activity (AID 2284273). The conditions noted are these: primary human bronchial epithelial cells with fibroblasts. Summed up: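 Co-culture of human bronchial epithelial cells and dermal fibroblasts exposed to compound for 24 h. PAI-1 measured by ELISA; activity fitted in positive direction versus DMSO. Parallel SRB staining assessed overt cytotoxicity.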

Test [9] can be described thus: BSK_BF4T_SRB: Viability Assessment in the BioMAP Diversity Plus: BF4T Assay (AID 2284274). The conditions noted are these: primary human bronchial epithelial cells with fibroblasts. The method, boiled down: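 Co-culture of human bronchial epithelial cells and dermal fibroblasts (BioMAP BF4T) exposed 24 h. Total protein by sulforhodamine B staining (0.1% SRB after 10% TCA fixation, 560 nm) in parallel cultures; fitted vs DMSO.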

Read-out in test [10]: Matrix Metallopeptidase 9 (MMP9), MMP9 (gene 4318)
The test can be described thus: BSK_BF4T_MMP9: BioMAP Diversity Plus: BF4T Assay for Matrix Metallopeptidase 9 (MMP9) Biomarker Activity (AID 2284276). The conditions noted are these: primary human bronchial epithelial cells with fibroblasts. The method, boiled down: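 Co-culture of human bronchial epithelial cells and dermal fibroblasts dosed for 24 h; MMP-9 quantified by ELISA and fitted upward versus DMSO. Cytotoxicity monitored in parallel cultures by SRB total-protein staining at the biomarker time point.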

Read-out in test [11]: Interleukin-8 (IL8), CXCL8 (gene 3576)
Kind of test: BSK_IMphg_IL8: BioMAP Diversity Plus: IMphg Assay for Interleukin-8 (IL8) Biomarker Activity (AID 2284277). Conditions: primary human endothelial cells with macrophages. The method, boiled down: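 Co-culture of human venular endothelial cells and macrophages exposed to chemicals for 24 h; IL-8 quantified by ELISA and compared against the DMSO baseline, with SRB total-protein staining in parallel cultures for cytotoxicity.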

Read-out in test [12]: Intercellular Adhesion Molecule 1 (ICAM1), ICAM1 (gene 3383)
Kind of test: BSK_BE3C_ICAM1: BioMAP Diversity Plus: BE3C Assay for Intercellular Adhesion Molecule 1 (ICAM1) Biomarker Activity (AID 2284278).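 As to outcome: cell-surface ICAM-1 protein level quantified by ELISA.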 Conditions: primary human bronchial epithelial cells. The method, boiled down: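 Primary human bronchial epithelial cells were exposed to compound for 24 h, after which cell-surface ICAM-1 was quantified by ELISA. Activity was fitted in the gain-of-signal direction against DMSO as negative control and baseline.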

Read-out in test [13]: Interferon-inducible T-cell alpha chemoattractant (ITAC), CXCL11 (gene 6373)
The test can be described thus: BSK_BE3C_ITAC: BioMAP Diversity Plus: BE3C Assay for Interferon-inducible T-cell alpha chemoattractant (ITAC) Biomarker Activity (AID 2284279). The conditions noted are these: primary human bronchial epithelial cells. The method, boiled down:
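Steps: dose human bronchial epithelial cells with chemical; incubate 24 h; measure I-TAC by ELISA; fit endpoint in positive direction against DMSO control. Cytotoxicity was checked in parallel cultures by SRB staining at harvest.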

Read-out in test [14]: KRT18 (gene 3875)
The test can be described thus: BSK_BE3C_Keratin818: BioMAP Diversity Plus: BE3C Assay for Keratin 818 Biomarker Activity (AID 2284282). Conditions: primary human bronchial epithelial cells. Summed up: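 Human primary bronchial epithelial cells in the BE3C system were exposed to test chemical for 24 h, then Keratin 8/18 was quantified by ELISA. Activity was fitted in the positive direction against DMSO as negative control and baseline.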

Read-out in test [15]: Interleukin-8 (IL8), CXCL8 (gene 3576)
Kind of test: BSK_BE3C_IL8: BioMAP Diversity Plus: BE3C Assay for Interleukin-8 (IL8) Biomarker Activity (AID 2284280). The conditions noted are these: primary human bronchial epithelial cells. The method, boiled down: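 IL-8 signal gain, normalised to DMSO vehicle, was scored after a 24 h chemical exposure of primary human bronchial epithelial cells, with detection by ELISA.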

Read-out in test [16]: urokinase Plasminogen Activator (uPA), PLAU (gene 5328)
The test can be described thus: BSK_BF4T_uPA: BioMAP Diversity Plus: BF4T Assay for urokinase Plasminogen Activator (uPA) Biomarker Activity (AID 2284275). The conditions noted are these: primary human bronchial epithelial cells with fibroblasts. The method, boiled down: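 Co-culture of human bronchial epithelial cells and dermal fibroblasts; uPA quantified by ELISA 24 hours after dosing, fitted relative to DMSO. Parallel SRB total-protein staining assessed overt cytotoxicity.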

Read-out in test [17]: Interleukin-8 (IL8), CXCL8 (gene 3576)
The test can be described thus: BSK_BF4T_IL8: BioMAP Diversity Plus: BF4T Assay for Interleukin-8 (IL8) Biomarker Activity (AID 2284263). The conditions noted are these: primary human bronchial epithelial cells with fibroblasts. Summed up: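 Human bronchial epithelial cells with dermal fibroblasts co-culture; IL-8 measured by ELISA 24 hours after dosing, fitted vs DMSO. Cytotoxicity tracked in parallel cultures by SRB total-protein staining.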

Read-out in test [18]: Tissue plasminogen activator (tPA), PLAT (gene 5327)
The test can be described thus: BSK_BF4T_tPA: BioMAP Diversity Plus: BF4T Assay for Tissue plasminogen activator (tPA) Biomarker Activity (AID 2284272). Conditions: primary human bronchial epithelial cells with fibroblasts. Summed up: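 tPA level quantified by ELISA at 24 h post-treatment in bronchial epithelial/dermal fibroblast co-cultures, gain of signal scored against DMSO baseline. Parallel cultures stained with 0.1% SRB (560 nm) to flag overt cytotoxicity.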

“And” between values parts separate entries of the source, which are not always exact repeats. Equal entries are not always repeated. The source holds several records for some structures; these can differ, active in one and inactive in another. The source made the active and inactive calls. The calls were made as follows: active = hit-call score of the fitted dose curve at least 0.9, where 1 is the maximum; inactive = score below 0.9.

Consider `O=C(O)C(F)(F)C(F)(F)F`, for which the outcome was “inactive” in [1]; “inactive” with Decorin, DCN (gene 1634); “inactive” with KRT18 (gene 3875) [2]; “inactive” in test [3]; “inactive” in test [4]; “inactive” in test [5]. The result in test [6], in test [7], in test [8], in test [9], in [10] and in [11] was inactive. Further, the outcome (in test [12]; in test [13]; with KRT18 (gene 3875) [14]) was inactive.

Consider `O=C(O)C(F)(F)C(F)(F)C(F)F`, for which the outcome in test [1] was “inactive”; with Decorin, DCN (gene 1634), “inactive”; in the test with KRT18 (gene 3875) [2], “inactive”; in test [3], “inactive”; in [4], “inactive”; in test [5], “inactive”. The result in test [6], in [8], in [10], in test [11], in test [12] and in test [13] was inactive. Also, the result (in test [15]; with KRT18 (gene 3875) [14]) was inactive. In addition, the AC50 in the test with Decorin, DCN (gene 1634) was 30 µM (active).

For the molecule `FC(F)(F)C(F)(F)C(F)(F)C(F)(F)C(F)(F)C(F)(F)CCS`, the figures for the half-maximal activity concentration (AC50) in [1] and in [11] were 10.9 µM (active) and 0.876 µM (active), respectively. The outcome is “inactive” in [1]; “inactive” in the test with Decorin, DCN (gene 1634); “inactive” with KRT18 (gene 3875) [2]; “inactive” in test [3]; “inactive” in test [4]; “inactive” in test [5]. The result in test [6], in test [7], in [8], in test [16], in [10] and in test [11] was inactive. Moreover, the result (in [13]; in the test with KRT18 (gene 3875) [14]) was inactive.

In the case of `FC(F)(I)C(F)(F)C(F)(F)C(F)(F)I`, the AC50 was 45.6 µM (active) and 51 µM (active) and 55.6 µM (active) in [17]; 55.2 µM (active) and 45.6 µM (active) and 47.3 µM (active) in test [1]; 45.8 µM (active) and 45.9 µM (active) and 54.5 µM (active) in the test with Decorin, DCN (gene 1634); 46.6 µM (active) and 47.8 µM (active) and 47.4 µM (active) in the test with KRT18 (gene 3875) [2]; 46.5 µM (active) and 53 µM (active) and 53.4 µM (active) in test [3]; 52 µM (active) and 48.5 µM (active) in [4]. The concentration at half-maximal activity (AC50) in test [5] is 56 µM (active) and 47.7 µM (active) and 46.9 µM (active); in test [6], 51.2 µM (active) and 48.6 µM (active) and 50.2 µM (active); in test [7], 49.7 µM (active) and 50.4 µM (active) and 51.2 µM (active); in test [8], 45.8 µM (active) and 47.3 µM (active); in test [10], 54.1 µM (active) and 47 µM (active) and 46.8 µM (active); in [11], 1.19 µM (active). Moreover, the half-maximal activity concentration (AC50) is 44.1 µM (active) and 41.4 µM (active) and 55.3 µM (active) in [12]; 46.2 µM (active) and 51.9 µM (active) and 49.2 µM (active) in test [13]; 47 µM (active) and 47.5 µM (active) and 43.1 µM (active) with KRT18 (gene 3875) [14]. Further, the outcome in test [4], in test [8] and in test [11] was inactive.

As for `OCCCC(F)(F)C(F)(F)C(F)(F)F`, the outcome is “inactive” in test [1]; “inactive” with Decorin, DCN (gene 1634); “inactive” with KRT18 (gene 3875) [2]; “inactive” in test [3]; “inactive” in test [4]; “inactive” in [5]. Further, the outcome in test [6], in test [7], in [8], in test [10], in [11] and in test [12] was inactive. For the same molecule, the result (in test [13]; with KRT18 (gene 3875) [14]) was inactive.

As for `OCC(F)(F)C(F)(F)C(F)(F)C(F)F`, the outcome in [17] was “inactive”; in test [1] it was “inactive”; in the test with Decorin, DCN (gene 1634), “inactive”; with KRT18 (gene 3875) [2] it was “inactive”; in [3], “inactive”; in test [4] it was “inactive”. Also, the outcome in [5], in test [6], in test [18], in [8], in [9] and in test [16] was inactive. Further, the result (in test [10]; in test [11]; in [13]; with KRT18 (gene 3875) [14]) was inactive. Besides, the AC50 in the test with Decorin, DCN (gene 1634) is 5.95 µM (active).
